The values that follow come from PubChem BioAssay (EPA / NIEHS).

Activity calls are given as the source filed them. How the source made its calls: active means hit-call score of the fitted dose curve at least 0.9, where 1 is the maximum; inactive means score below 0.9.

One may read the AC50 as the concentration giving half of the maximal activity seen.

The nature of the assay: STM_H9_OrnithineISnorm_perc: Stemina devTOX quickPredict H9 human embryonic stem cell (hESC)-based Assay for Ornithine (ORN) Metabolite Biomarker, Normalized (AID 2283712).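 Further: ornithine released into spent medium during last day measured by mass spectrometry.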 The text has this:
STM_H9_secretome utilizes undifferentiated H9 cells to measure relative changes in two metabolites, ornithine (ORN) and cystine (CYSS) in the secretome, targeting a critical drop in the ORN/CYSS ratio as a biomarker for developmental toxicity.STM_H9_OrnithineISnorm is one of 10 components calculated in the STM_H9_secretome assay. It measures the integrated area of the endogenous ornithine normalized to the spiked-in isotopically labeled standard and to the median value of the 0.1% DMSO neutral control treatment using UPLC-HRMS technology.Data from the assay component STM_H9_OrnithineISnorm_perc was analyzed at the assay endpoint STM_H9_OrnithineISnorm_perc in the positive analysis fitting direction relative to DMSO as the negative control and baseline of activity. Using a type of binding reporter, gain or loss-of-signal activity can be used to understand relative metabolite change.
H9 hESCs maintained in a pluripotent state were exposed to test compound for 72h with chemical replenishment with media replacement every 24h. Cell-conditioned media from the final 24-h treatment period was collected for analysis of the targeted biomarker, and cell viability of the corresponding cell layer was assessed. The chemical library was tested in blinded fashion. Each test plate included 1uM Methotrexate (MTX; Selleck Chemicals, Houston, Texas) as a positive reference, 5 nM MTX as a negative reference, 0.1% DMSO as the neutral (vehicle) control, and sample-level media blanks.H9 cell-conditioned media from the final 24-h treatment period was collected for analysis of the targeted biomarker and cell viability was measured from the corresponding cell layer. Cell viability was measured using the CellTiter-Fluor assay (Promega, Madison, Wisconsin) based on proteolytic cleavage of a substrate to fluorescent signal proportional to the number of living cells. The cell viability Relative Fluorescence Unit (RFU) was background corrected and normalized to mean RFU of the neutral control (0.1% DMSO). The collected H9-cell-conditioned media samples were processed for targeted biomarker analysis as described (Palmer et al., 2013). Briefly, spent media samples were deproteinized (40% acetonitrile) and processed for UPLC-HRMS. Data acquisition was performed using 4 separate UPLC-HRMS systems, consisting of an Agilent 1290 Infinity LC system (Agilent Technologies) interfaced with an Agilent high-resolution mass spectrometer (models G6520A, G6520B, G6530A, and G6224A). A Waters Acquity UPLC BEH Amide column (2.1mm x 50mm, 1.7lm particle size; Waters, Milford, Massachusetts) maintained at 40C was applied for separation of metabolites using a 6.5min solvent gradient with 0.1% formic acid in water and 0.1% formic acid in acetonitrile (1.0ml/min flow rate). Data were acquired using MassHunter Acquisition software (version B 04.00, Agilent Technologies). The extracted ion chromatogram (EIC) areas for ORN, CYSS, and their respective spike-in C13-standards were determined using the Agilent MassHunter Quantitative Analysis software, version B.05.00 or newer (Agilent Technologies), and data were normalized as described in Palmer et al. (2017).
In the case of `CC(C)OC(=O)Nc1cccc(Cl)c1`, the result was inactive. Regarding `CCOCN(C(=O)CCl)c1c(C)cccc1CC`, the outcome was inactive. Turning to `CCC(C)(NC(=O)c1cc(Cl)c(C)c(Cl)c1)C(=O)CCl` (stereo not drawn), the half-maximal activity concentration (AC50) is 19.6 µM (active).

Turning to `O=C(Nc1ccccc1)Nc1cnns1`, the outcome was inactive. For `CC(C)(C)C(O)C(Oc1ccc(Cl)cc1)n1cncn1` (stereo not drawn), the result was inactive. Turning to `CC(C)(C)C(O)/C(=C\c1ccc(Cl)cc1Cl)n1cncn1` (stereo not drawn), the AC50 is 69.4 µM (active). As for `C#CCN1C(=O)COc2cc(F)c(N3C(=O)C4=C(CCCC4)C3=O)cc21`, the AC50 is 84.1 µM (active). The same measure, in the same setting: to `CC1(c2ccc(Oc3ccccc3)cc2)OC(=O)N(Nc2ccccc2)C1=O` (stereo not drawn) belongs 4.54 µM (active). Turning to `CCOC1Oc2ccc(OS(C)(=O)=O)cc2C1(C)C` (stereo not drawn), the AC50 was 86.3 µM (active). The same measure, in the same setting: to `O=S1OCC2C(CO1)C1(Cl)C(Cl)=C(Cl)C2(Cl)C1(Cl)Cl` (stereo not drawn) belongs 36.1 µM (active). With `Cc1[nH]c(=O)n(C(C)(C)C)c(=O)c1Cl`, the outcome was inactive. `CCC(C)Nc1c([N+](=O)[O-])cc(C(C)(C)C)cc1[N+](=O)[O-]` (stereo not drawn): the outcome was inactive. In the case of `CC1(C)C(C=C(Cl)Cl)C1C(=O)OC(C#N)c1ccc(F)c(Oc2ccccc2)c1` (stereo not drawn), the result was inactive.

In the case of `Oc1cc(Cl)ccc1Oc1ccc(Cl)cc1Cl`, the AC50 was 86.3 µM (active).

Regarding `O=C(NC(=O)c1c(F)cccc1F)Nc1ccc(OC(F)(F)C(F)OC(F)(F)F)c(Cl)c1` (stereo not drawn), the outcome was inactive.

As to `O=S(=O)(O)C(F)(F)C(F)(F)C(F)(F)C(F)(F)C(F)(F)C(F)(F)C(F)(F)C(F)(F)F`, the result was inactive. On the same count and under the same terms, to `Oc1ccc(Cl)cc1Cc1ccccc1` belongs “inactive”; to `O=C(O)C(F)(F)C(F)(F)C(F)(F)C(F)(F)C(F)(F)C(F)(F)C(F)(F)F`, “inactive”.
